The results in this text go back to PubChem BioAssay (EPA / NIEHS).

Structures are written as SMILES. Calls of active or inactive are those of the source. The calls were made as follows: active = hit-call score of the fitted dose curve at least 0.9, where 1 is the maximum; inactive = score below 0.9.

Read-out in assay [1]: Interleukin-1 alpha (IL1a), IL1A (gene 3552)
The experiment in a line: BSK_KF3CT_IL1a: BioMAP Diversity Plus: KF3CT Assay for Interleukin-1 alpha (IL1a) Biomarker Activity (AID 2283070). The settings on record: primary human keratinocytes with fibroblasts; actives raise or lower the signal. The procedure, abridged:
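Primary skin co-culture (keratinocytes, foreskin fibroblasts), 24 h exposure; ELISA for IL-1a; bidirectional curve fit vs DMSO.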

Read-out in assay [2]: TIMP metallopeptidase inhibitor 2 (TIMP2), TIMP2 (gene 7077)
Kind of assay: BSK_KF3CT_TIMP2: BioMAP Diversity Plus: KF3CT Assay for TIMP metallopeptidase inhibitor 2 (TIMP2) Biomarker Activity (AID 2283071). The settings on record: primary human keratinocytes with fibroblasts; actives raise or lower the signal. The method, boiled down:
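ELISA readout of TIMP-2 in keratinocyte plus foreskin fibroblast co-cultures (human skin primary cells), 24 h post-dose. Gain or loss of signal fitted relative to DMSO.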

Read-out in assay [3]: Transforming growth factor beta 1 (TGFb1), TGFB1 (gene 7040)
The experiment in a line: BSK_KF3CT_TGFb1: BioMAP Diversity Plus: KF3CT Assay for Transforming growth factor beta 1 (TGFb1) Biomarker Activity (AID 2283072). The settings on record: primary human keratinocytes with fibroblasts; actives raise or lower the signal. The method, boiled down:
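Read-out: ELISA for TGF-b1 in keratinocyte/foreskin fibroblast human skin co-culture, 24 h after dosing; bidirectional curve fit vs DMSO baseline; gain or loss of signal scored.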

Read-out in assay [4]: C-C motif chemokine 2 (Homo sapiens) (UniProt P13500)
Kind of assay: BSK_KF3CT_MCP1: BioMAP Diversity Plus: KF3CT Assay for Monocyte Chemoattractant Protein 1 (MCP1/CCL2) Biomarker Activity (AID 2283073). As to conditions: primary human keratinocytes with fibroblasts; actives raise or lower the signal. The procedure, abridged: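 ELISA read-out of MCP-1, 24 h post-dose, in primary human skin keratinocytes co-cultured with fibroblasts. Parallel SRB staining monitors cytotoxicity; changes fitted both directions relative to DMSO.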

Read-out in assay [5]: Matrix Metallopeptidase 9 (MMP9), MMP9 (gene 4318)
Kind of assay: BSK_KF3CT_MMP9: BioMAP Diversity Plus: KF3CT Assay for Matrix Metallopeptidase 9 (MMP9) Biomarker Activity (AID 2283074).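 As to AC50: MMP9 protein level quantified by ELISA in the co-culture.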 As to conditions: primary human keratinocytes with fibroblasts; actives raise or lower the signal. The method, boiled down: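 ELISA read-out of MMP-9 at 24 h post-dosing in a co-culture of human skin keratinocytes and foreskin fibroblasts. Gain or loss of signal was fitted in both directions against DMSO.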

Read-out in assay [6]: urokinase plasminogen activator (uPA), PLAU (gene 5328)
Kind of assay: BSK_KF3CT_uPA: BioMAP Diversity Plus: KF3CT Assay for urokinase plasminogen activator (uPA) Biomarker Activity (AID 2283075). As to conditions: primary human keratinocytes with fibroblasts; actives raise or lower the signal. The procedure, abridged:
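Skin co-culture (keratinocytes + foreskin fibroblasts), human primary; 24 h post-dose; uPA by ELISA; gain/loss fit vs DMSO baseline.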

Read-out in assay [7]: CD40, CD40 (gene 958)
Kind of assay: BSK_LPS_CD40: BioMAP Diversity Plus: LPS Assay for CD40 Biomarker Activity (AID 2283076). As to conditions: primary human HUVEC with PBMC; actives raise or lower the signal. The procedure, abridged:
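In the LPS system of human endothelial cells with peripheral blood mononuclear cells, CD40 levels were read by ELISA 24 h post-treatment. Signal changes in either direction were fitted against the DMSO baseline, with parallel SRB protein staining.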

Read-out in assay [8]: E-selectin (Homo sapiens) (UniProt P16581)
Kind of assay: BSK_LPS_Eselectin: BioMAP Diversity Plus: LPS Assay for Eselectin Biomarker Activity (AID 2283077). The settings on record: primary human HUVEC with PBMC; actives raise or lower the signal. The method, boiled down: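 E-selectin ELISA on LPS-stimulated endothelial cell/PBMC co-cultures, read 24 h post-treatment; gains and losses fitted against DMSO. Parallel SRB staining (0.1% SRB after 10% TCA fixation, 560 nm) flags overt cytotoxicity.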

Read-out in assay [9]: Interleukin-8 (IL8), CXCL8 (gene 3576)
Kind of assay: BSK_LPS_IL8: BioMAP Diversity Plus: LPS Assay for Interleukin-8 (IL8) Biomarker Activity (AID 2283078). As to conditions: primary human HUVEC with PBMC; actives raise or lower the signal. The procedure, abridged:
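ELISA read-out of IL-8 after 24 h chemical treatment of LPS-activated endothelial/PBMC human primary co-cultures. Changes either up or down relative to DMSO; overt cytotoxicity checked by sulforhodamine B staining in parallel wells.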

Assay [10] in a line: BSK_LPS_SRB: Viability Assessment in the BioMAP Diversity Plus: LPS Assay (AID 2283079).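 Also: total protein by sulforhodamine B absorbance as a cytotoxicity measure; measured one day after compound addition.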 As to conditions: primary human HUVEC with PBMC. The method, boiled down: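 SRB viability endpoint: cells fixed with 10% TCA, stained with 0.1% SRB, read at 560 nm, 24 h post-dose. HUVEC/PBMC co-culture; signal change in either direction scored relative to DMSO.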
Read-out in assay [11]: Interleukin-1 alpha (IL1a), IL1A (gene 3552)
The experiment in a line: BSK_LPS_IL1a: BioMAP Diversity Plus: LPS Assay for Interleukin-1 alpha (IL1a) Biomarker Activity (AID 2283080). The settings on record: primary human HUVEC with PBMC; actives raise or lower the signal. The procedure, abridged:
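Readout is IL-1a level by ELISA, 24 h post-dose, fitted as gain or loss relative to DMSO. System: LPS-activated human primary co-culture of vascular endothelium and peripheral blood mononuclear cells, with parallel SRB total-protein cytotoxicity.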

Read-out in assay [12]: Monocyte Chemoattractant Protein-1 (MCP1), CCL2 (gene 6347)
The experiment in a line: BSK_LPS_MCP1: BioMAP Diversity Plus: LPS Assay for Monocyte Chemoattractant Protein-1 (MCP1) Biomarker Activity (AID 2283081).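 As to AC50: secreted MCP-1 protein quantified by ELISA in culture supernatant.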 As to conditions: primary human HUVEC with PBMC; actives raise or lower the signal. The method, boiled down:
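Secreted MCP-1 read by ELISA at 24 h post-dosing in an LPS-activated co-culture of endothelial cells with peripheral blood mononuclear cells. Fits run in both directions, DMSO as baseline; parallel SRB staining tracks overt cytotoxicity.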

The nature of assay [13]: BSK_LPS_PGE2: BioMAP Diversity Plus: LPS Assay for Prostaglandin E2 (PGE2) Biomarker Activity (AID 2283082).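 As to AC50: secreted prostaglandin E2 measured by ELISA in LPS-stimulated co-culture.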 The settings on record: primary human HUVEC with PBMC; actives raise or lower the signal. The method, boiled down: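 ELISA read-out of PGE2 from human umbilical vein endothelial cells co-cultured with peripheral blood mononuclear cells under LPS, 24 h post-dose. Gain or loss of signal scored relative to DMSO baseline.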

Read-out in assay [14]: Macrophage colony-stimulating factor (MCSF), CSF1 (gene 1435)
The experiment in a line: BSK_LPS_MCSF: BioMAP Diversity Plus: LPS Assay for Macrophage colony-stimulating factor (MCSF) Biomarker Activity (AID 2283083). As to conditions: primary human HUVEC with PBMC; actives raise or lower the signal. The method, boiled down:
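Bidirectional fitting against DMSO was applied to M-CSF levels read by ELISA at 24 h post-dose. The system pairs human umbilical vein endothelium with peripheral blood mononuclear cells; parallel SRB staining tracked cytotoxicity.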

Read-out in assay [15]: Tumor necrosis factor (Homo sapiens) (UniProt P01375)
Kind of assay: BSK_LPS_TNFa: BioMAP Diversity Plus: LPS Assay for Tumour Necrosis Factor alpha (TNFa) Biomarker Activity (AID 2283085).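 As to AC50: TNFa protein level quantified by ELISA in the co-culture.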 As to conditions: primary human HUVEC with PBMC; actives raise or lower the signal. The method, boiled down: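 HUVEC/PBMC co-culture, LPS-stimulated; 24 h post-dose; TNFa by ELISA; gain or loss of signal fitted bidirectionally vs DMSO baseline.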

Read-out in assay [16]: Vascular cell adhesion molecule 1 (VCAM1), VCAM1 (gene 7412)
The experiment in a line: BSK_LPS_VCAM1: BioMAP Diversity Plus: LPS Assay for Vascular cell adhesion molecule 1 (VCAM1) Biomarker Activity (AID 2283086). The settings on record: primary human HUVEC with PBMC; actives raise or lower the signal. The method, boiled down:
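ELISA read-out of VCAM-1 at 24 h post-dosing in an LPS-driven HUVEC/PBMC primary human co-culture; gain or loss of signal fitted bidirectionally against DMSO baseline. Cytotoxicity tracked in parallel cultures by SRB total-protein staining.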

Read-out in assay [17]: CD38, CD38 (gene 952)
Kind of assay: BSK_SAg_CD38: BioMAP Diversity Plus: SAg Assay for CD38 Biomarker Activity (AID 2283087). As to conditions: primary human HUVEC with PBMC; actives raise or lower the signal. The procedure, abridged: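 Measures CD38 on a human endothelial/PBMC co-culture driven by SEB and TSST-1, 24 h after compound exposure, using ELISA with fluorescence detection; DMSO defines baseline for bidirectional curve fitting.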

Read-out in assay [18]: CD40, CD40 (gene 958)
The experiment in a line: BSK_SAg_CD40: BioMAP Diversity Plus: SAg Assay for CD40 Biomarker Activity (AID 2283088). The settings on record: primary human HUVEC with PBMC; actives raise or lower the signal. The method, boiled down: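 CD40 is measured by fluorescence ELISA in an endothelial/PBMC primary human co-culture at 24 h post-dose. Fitting is bidirectional, DMSO baseline. Parallel SRB staining (560 nm) flags cytotoxicity.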

Read-out in assay [19]: CD69, CD69 (gene 969)
Kind of assay: BSK_SAg_CD69: BioMAP Diversity Plus: SAg Assay for CD69 Biomarker Activity (AID 2283089).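 As to AC50: cell surface CD69 protein quantified by ELISA with fluorescence detection.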 As to conditions: primary human HUVEC with PBMC; actives raise or lower the signal. The method, boiled down: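 ELISA, fluorescence read-out: CD69 on human umbilical vein endothelial cell + PBMC co-culture, 24 h post-dosing. Gain or loss of signal fitted bidirectionally against DMSO baseline.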

Read-out in assay [20]: Tissue Factor, F3 (gene 2152)
Kind of assay: BSK_LPS_TissueFactor: BioMAP Diversity Plus: LPS Assay for Tissue Factor Biomarker Activity (AID 2283084). As to conditions: primary human HUVEC with PBMC; actives raise or lower the signal. The method, boiled down: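 Compound was added to an endothelial cell/PBMC co-culture, and after 24 h tissue factor (CD142) was read by ELISA. Gain or loss of signal was fitted against a DMSO baseline, and parallel SRB staining (560 nm) tracked overt cytotoxicity.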

Chain of Tumor necrosis factor (Homo sapiens) (P01375 whole entry, looked up): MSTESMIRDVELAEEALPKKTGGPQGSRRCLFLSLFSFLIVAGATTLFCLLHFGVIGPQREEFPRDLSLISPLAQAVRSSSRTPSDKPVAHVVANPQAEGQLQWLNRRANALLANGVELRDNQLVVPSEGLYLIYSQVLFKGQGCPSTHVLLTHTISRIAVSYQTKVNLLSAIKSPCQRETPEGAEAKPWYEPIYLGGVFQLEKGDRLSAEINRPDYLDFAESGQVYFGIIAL
Chain of E-selectin (Homo sapiens) (P16581 whole entry, looked up): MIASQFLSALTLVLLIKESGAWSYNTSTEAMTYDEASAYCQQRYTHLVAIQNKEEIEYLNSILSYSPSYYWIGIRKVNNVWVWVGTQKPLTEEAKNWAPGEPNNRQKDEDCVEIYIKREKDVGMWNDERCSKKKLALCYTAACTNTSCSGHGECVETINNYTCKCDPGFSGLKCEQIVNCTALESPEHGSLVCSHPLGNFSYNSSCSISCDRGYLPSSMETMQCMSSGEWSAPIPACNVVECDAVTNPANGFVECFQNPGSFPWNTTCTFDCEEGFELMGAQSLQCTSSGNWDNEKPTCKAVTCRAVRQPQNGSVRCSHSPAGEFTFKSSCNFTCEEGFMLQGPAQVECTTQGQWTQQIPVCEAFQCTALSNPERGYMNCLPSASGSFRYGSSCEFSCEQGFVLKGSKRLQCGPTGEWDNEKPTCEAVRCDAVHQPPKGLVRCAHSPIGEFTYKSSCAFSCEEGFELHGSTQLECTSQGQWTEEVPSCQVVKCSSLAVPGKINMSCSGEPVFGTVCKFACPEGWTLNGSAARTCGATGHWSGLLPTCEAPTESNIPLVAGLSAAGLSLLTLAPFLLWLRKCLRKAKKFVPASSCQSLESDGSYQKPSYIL

On to `CCCCC1C(=O)N(c2ccccc2)N(c2ccccc2)C1=O`, for which the outcome in assay [1], in assay [2], in [3], in assay [4], in assay [5] and in [6] was inactive. Moreover, the outcome in assay [7], in [8], in [9], in [10], in assay [11] and in assay [12] was inactive. Moreover, the outcome in assay [13], in [14], in assay [15], in [16], in assay [17] and in assay [18] was inactive. Moreover, the result in assay [19] was inactive.

Take `CCc1cccc(C)c1N(C(=O)CS(=O)(=O)O)C(C)COC` (stereo not given): the outcome in assay [1], in [2], in [3], in assay [4], in assay [5] and in assay [7] was inactive. Besides, the outcome in assay [8], in assay [9], in [10], in assay [11], in [12] and in assay [13] was inactive. Besides, the outcome in assay [14], in [15], in assay [16], in assay [17] and in assay [19] was inactive.

As for `C=CC(=O)OCCCCCCOC(=O)C=C`, the AC50 in assay [1] is 11.3 µM (active); in assay [2] it was 20 µM (active); in [3], 3.97 µM (active); in assay [5], 12.5 µM (active); in [6], 20 µM (active); in assay [7], 7.82 µM (active). The half-maximal activity concentration (AC50) in assay [8] was 9.18 µM (active); in [9], 4.79 µM (active); in [10] it was 20 µM (active); in [11], 8.11 µM (active); in assay [12] it was 4.29 µM (active); in assay [13], 2.13 µM (active). The AC50 in assay [14] is 5.31 µM (active); in assay [20], 9.18 µM (active); in [15] it was 3.96 µM (active); in assay [16], 5.81 µM (active); in [17], 3.8 µM (active); in [19], 2.98 µM (active). Moreover, in assay [4], the outcome was inactive.

For orientation: AC50 means the midpoint of the concentration-response curve, whichever way the signal moves.
